# A number with no mark means an inactive call. The rule behind the calls is not given here.
# Target: Pantothenate synthetase (Mycobacterium tuberculosis (strain ATCC 25618 / H37Rv)) (UniProt P9WIL5)
# Assay: Coupled enzyme confirmation of inhibitors against recombinant Mtb PanC (AID 375);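 note: 0% = full reaction with vehicle and 100% = no enzyme background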
# Settings: coupled enzyme assay; at 10 µM, hits give high values
# Chain of Pantothenate synthetase (Mycobacterium tuberculosis (strain ATCC 25618 / H37Rv)) (P9WIL5 whole entry, looked up): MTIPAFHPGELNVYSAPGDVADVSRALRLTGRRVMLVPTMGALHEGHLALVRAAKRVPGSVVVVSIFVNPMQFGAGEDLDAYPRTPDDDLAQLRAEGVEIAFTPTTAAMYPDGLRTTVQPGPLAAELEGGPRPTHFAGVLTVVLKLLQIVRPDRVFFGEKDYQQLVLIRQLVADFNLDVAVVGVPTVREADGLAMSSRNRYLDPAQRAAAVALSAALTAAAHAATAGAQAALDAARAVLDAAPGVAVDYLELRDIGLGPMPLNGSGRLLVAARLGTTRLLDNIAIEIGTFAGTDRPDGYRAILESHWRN
row,Compound,inhibition
1,Cc1[nH]c2c(C)cccc2c(=O)c1Br,0%
2,COC(=O)C1CCN(C(=O)CN2C(=O)NC(CCc3ccccc3)C2=O)CC1 (configuration not stated),0%
3,Cc1ccc(CNC(=O)CSc2n[nH]c(N)n2)cc1,0%
4,COc1ccc(C(=O)NCC(=O)NC2=NCCS2)cc1,0%
5,CCC(C)NC(=O)C1c2cc(OC)c(OC)cc2C(=O)N(C)C1c1ccc(OC)cc1 (configuration not stated),0%
6,COc1cc(C2CC(=O)NC3=C2C(=O)CC(C)(C)C3)ccc1O (configuration not stated),0%
7,CCOc1ccc2nc(S(N)(=O)=O)sc2c1,3%
8,O=C(c1ccco1)N1CCN(S(=O)(=O)c2ccc(Oc3ccccc3)cc2)CC1,0%
9,Cc1cc(C)nc(N2CCC(C(=O)Nc3ccc4c(c3)CCC4)CC2)n1,5%
10,CCCCN(C)C(=O)c1cn(C)c2ccc(S(=O)(=O)N(C)C)cc2c1=O,0%
11,CCCCCCn1c(CN2CCN(Cc3ccccc3)CC2)nc2c1c(=O)n(C)c(=O)n2C,10%
12,COc1ccc(CCNS(=O)(=O)c2ccc3c(c2)CCN3C(=O)CCC(=O)O)cc1OC,0%
13,CCOC(=O)N1CCN(c2cc3[nH]c(=S)[nH]c3cc2F)CC1,2%
14,Cc1nc(NCCNC(=O)c2ccco2)c2c(C)c(C)sc2n1,2%
15,Cc1nc2sccn2c(=O)c1CCN1CCC(=C(c2ccccc2)c2ccc(F)cc2)CC1,3%
16,CCCCN1CN(S(=O)(=O)c2cccs2)c2nc3ccccc3nc21,0%
17,CCNC(=O)COc1ccc(Br)cc1Cl,4%
